Among the data in PubChem BioAssay (EPA / NIEHS) are AC50 and outcome values, retold here.

Activity calls are given as the source filed them. The calls were made as follows: active = hit-call score of the fitted dose curve at least 0.9, where 1 is the maximum; inconclusive = response in the unintended direction; inactive = score below 0.9.

Chain of Androgen Receptor/SRC-1 Co-activator, AR (gene 367) (P10275 whole entry, looked up, the tested form may be a part): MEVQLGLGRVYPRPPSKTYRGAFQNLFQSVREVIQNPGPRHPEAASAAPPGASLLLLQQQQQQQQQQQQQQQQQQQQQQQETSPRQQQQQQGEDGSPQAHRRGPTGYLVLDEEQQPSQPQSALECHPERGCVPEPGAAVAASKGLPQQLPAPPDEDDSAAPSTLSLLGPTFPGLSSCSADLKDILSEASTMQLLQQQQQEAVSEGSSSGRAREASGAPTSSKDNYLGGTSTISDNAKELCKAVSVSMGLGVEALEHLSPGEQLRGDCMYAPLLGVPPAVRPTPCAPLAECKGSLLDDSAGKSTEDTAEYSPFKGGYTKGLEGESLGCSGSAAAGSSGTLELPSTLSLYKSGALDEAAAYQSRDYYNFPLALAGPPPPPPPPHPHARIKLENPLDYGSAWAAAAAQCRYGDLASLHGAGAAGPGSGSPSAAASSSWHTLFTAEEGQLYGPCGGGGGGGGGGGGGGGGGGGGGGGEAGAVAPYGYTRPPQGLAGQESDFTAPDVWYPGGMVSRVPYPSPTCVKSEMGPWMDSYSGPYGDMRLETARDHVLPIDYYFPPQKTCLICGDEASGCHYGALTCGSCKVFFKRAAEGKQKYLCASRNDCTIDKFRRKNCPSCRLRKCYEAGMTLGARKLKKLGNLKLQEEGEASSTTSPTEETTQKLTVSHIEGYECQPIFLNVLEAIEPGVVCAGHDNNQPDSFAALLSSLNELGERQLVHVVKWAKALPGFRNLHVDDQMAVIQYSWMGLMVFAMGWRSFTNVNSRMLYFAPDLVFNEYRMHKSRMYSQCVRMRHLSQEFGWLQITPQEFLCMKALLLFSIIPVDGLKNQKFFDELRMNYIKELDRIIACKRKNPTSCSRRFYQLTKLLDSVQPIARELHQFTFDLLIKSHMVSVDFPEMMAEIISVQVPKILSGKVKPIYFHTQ

The assay has as its target Androgen Receptor/SRC-1 Co-activator, AR (gene 367) (UniProt P10275). Description: OT_AR_ARSRC1_0960: Odyssey Thera (OT) 16-hour HEK293T Protein-Complementation Assay for Androgen Receptor/SRC-1 Co-activator (AID 2283353).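 Also: actives raise the signal above DMSO so potency reflects increased AR and SRC-1 complex.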 The method, then: OT_AR_ARSRC1_0960 is a cell-based, single-readout assay that uses HEK293T, a human kidney cell line, with measurements taken at 16 hours after chemical dosing in a 384-well plate.OT_AR_ARSRC1_0960 is one of one assay component(s) measured or calculated from the OT_AR_ARSRC1_0960 assay. It is designed to make measurements of protein fragment complementation, a form of binding reporter, as detected with fluorescence intensity signals by Protein-fragment Complementation technology.Data from the assay component OT_AR_ARSRC1_0960 was analyzed into 1 assay endpoint. This assay endpoint, OT_AR_ARSRC1_0960, was analyzed in the positive analysis fitting direction relative to DMSO as the negative control and baseline of activity. Using a type of binding reporter, measures of receptor for gain-of-signal activity can be used to understand the binding at the pathway-level as they relate to the gene AR. Furthermore, this assay endpoint can be referred to as a primary readout, because the performed assay has only produced 1 assay endpoint. To generalize the intended target to other relatable targets, this assay endpoint is annotated to the nuclear receptor intended target family, where the subfamily is steroidal.
Protein-fragment complementation assay, or PCA, is a method for the identification and quantification of protein-protein interactions. In the PCA, the proteins of interest ("bait" and "prey") are each covalently linked to fragments of a third protein (e.g. DHFR, which acts as a "reporter"). Interaction between the bait and the prey proteins brings the fragments of the reporter protein in close proximity to allow them to form a functional reporter protein whose activity can be measured. The OT AR / SRC-1 assay assessed androgen receptor chemical interactions using a rapidly maturing, intensely fluorescent mutant of YFP known as Venus, rationally dissected into two separate fragments. […] Fusion constructs were transfected into HEK293T cells with a (Gly4Ser)2 linker between the AR/SRC-1 and YFP fragment genes to facilitate complementation when interacting proteins bring fragments into close proximity. The construct is stably expressed in HEK293T cells. […] Images were acquired on an Evotec Opera at 2 wavelengths (488 and 635nm), and the ratio of fluorescence in the nucleus relative to fluorescence in the cytoplasm (N/C Ratio) in the 488nm channel was calculated for a minimum of 400 cells per image. Both agonists and antagonists of the AR receptor induce nuclear translocation to varying degrees. […] The OT AR/SRC-1 assay was also run for 16 hours (see description for OT_AR_ARSRC1_0960).
The term AC50 denotes the midpoint of the concentration-response curve, whichever way the signal moves. As to `CN[C@H]1CC[C@@H](c2ccc(Cl)c(Cl)c2)c2ccc(S(N)(=O)=O)cc21`, the AC50 was 17.4 µM (active).
Regarding `CNC(=O)[C@H]1O[C@@H](n2cnc3c(NCc4cc(Cl)ccc4OCc4cc(C)no4)ncnc32)[C@H](O)[C@@H]1N`, the call was inactive.
On to `Cc1ccccc1Cl`, for which the molecule was classed as inactive.
As to `CC(=O)Oc1ccccc1C(=O)O`, the molecule was called inactive.
On the same count and under the same terms, next, `Cc1nc(-c2ccc3c(c2)CCN(CCC2CCC(NC(=O)/C=C/c4ccc(F)cc4)CC2)CC3)no1` (stereo not drawn): “inactive”.
Still for that read-out and setting: next, `Cc1cccc(Nc2cc(Cl)nc(SCC(=O)O)n2)c1C`: “inactive”.
Turning to `CC(C)(C)c1cc(O)c(C(C)(C)C)cc1O`, the half-maximal activity concentration (AC50) was 50 µM (active).
Turning to `Cc1cc(NC(=O)C(=O)O)cc(C)c1Oc1ccc(O)c2c1CCC2`, the molecule was called inactive.
The same measure, in the same setting: the entry for `Cc1cccc(C)c1O` is “inactive”.
For the molecule `COc1ccc(S(=O)(=O)N2C(=O)[C@@](c3ccccc3OC)(N3C[C@H](O)C[C@H]3C(=O)N(C)C)c3cc(Cl)ccc32)c(OC)c1`, the concentration at half-maximal activity (AC50) is 40.4 µM (active).
On to `COc1ccc(C)cc1N`, for which the molecule was called inactive.
On the same count and under the same terms, the entry for `CCCCCCCCCCC` is “inactive”; for `Cc1ccc(C)c(C)c1` it is “inactive”; for `CCCCCC(=O)O` it is “inactive”.
`CCOc1ccc2c(c1)C(C)=CC(C)(C)N2`: the call was inactive.
Same read-out and setting: next, `COCCOC[C@H](CC1(C(=O)NC2CCC(C(=O)O)CC2)CCCC1)C(=O)Oc1ccc2c(c1)CCC2` (stereo partly drawn): “inactive”.
On to `COc1cc(-c2nc(NC(=O)c3cc4cc(C)cc(C)c4n3CC(=O)O)sc2CCC2CCCCC2)c(OC)cc1Cl`, for which the AC50 was 10.5 µM (active).
Consider `COCCOCCOC`, for which the outcome was inactive.
The same measure, in the same setting: next, `Cc1cccc([N+](=O)[O-])c1C`: “inactive”; `Cc1ccc(C)c(O)c1C`: “inactive”.
Still for that read-out and setting: the entry for `COc1ccc2c(c1)c(CC(=O)O)c(C)n2C(=O)c1ccc(Cl)cc1` is “inactive”; for `COc1cc(C=O)ccc1O` it is “inactive”.
The same measure, in the same setting: next, `Cc1ccc(N(C)C)cc1`: “inactive”.
